Bioassay records: PubChem BioAssay, National Center for Advancing Translational Sciences (NCATS)
Pf Dd2 inh = Plasmodium falciparum Dd2 growth inhibition | P. falciparum Dd2 growth, SYBR Green, 72 h | Potency, µM (top dose mostly 28.9 µM), actives largely listed as inhibitors | 120,000 compounds, 4.3% hits; active means well fitted inhibition curve with a large enough effect; further: nearly all actives have a fitted effect of over 65% in size
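Infected erythrocytes (Dd2, 0.3% parasitemia, 2.5% hematocrit final) are added to compound in RPMI-1640/Albumax II medium, grown 72 h at 37C in low oxygen, then lysed with saponin/Triton-X containing SYBR Green and read by fluorescence.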
Large screens that a line does not name were inactive; ! = repeats disagree. This excerpt belongs to a sample that is enriched for hits.

CCOc1ccc(N(CC)S(=O)(=O)N2CCCC(C(=O)Nc3cc(Cl)ccc3OC)C2)cc1 (stereo not drawn)	Pf Dd2 inh 10µM
CC(C)=CCC1(CO)CCCN(Cc2cc(=O)n3cc(C)sc3n2)C1 (stereo not drawn)	none
O=S(=O)(c1ccc(-c2csc(=Nc3ccc(OC(F)(F)Cl)cc3)n2CCCO)cc1)N1CCCC1	Pf Dd2 inh 11µM
O=C(N[C@H]1CCN2C(=O)c3ccccc3NC(=O)[C@@H]2C1)C1CCCC1	none
O=S(=O)(NCC1(COc2cnccn2)C[C@@H](O)[C@@H](O)C1)c1ccc(Cl)cc1 (stereo partly drawn)	none
C[C@@H]1C(=O)O[C@H]2[C@H]1CC[C@@]1(C)Cc3sc(NS(=O)(=O)c4ccc(F)cc4)nc3[C@@H](C)[C@H]21	none
NCc1cccc(-c2ccc(O)cc2)c1	none
CC(C)C[C@@H]1N[C@H](C(=O)NCCN2CCOCC2)Cc2cn(Cc3ccccn3)c3cccc1c23	none
Cc1noc(C)c1[S+](=O)([O-])N1CCC2(C1)C(=O)N(Cc1ccccc1)c1ccccc12 (stereo not drawn)	none
CC(=O)Nc1cccc(-c2cc(C(=O)NCc3c(C)cc(C)[nH]c3=O)c3c(c2)N(C(C)C)CCO3)c1	Pf Dd2 inh 1.78µM
COC(=O)c1sccc1S(=O)(=O)N(CC(=O)Nc1ccccc1F)c1ccccc1	none
COc1ccc(N2CCN(C(=O)c3cc(S(=O)(=O)N4CCCCCC4)cn3C)CC2)cc1	none
COc1ccc(C(=O)N2CCC[C@H](n3c(=O)n(CC4CC4)c4cccnc43)C2)cc1F	Pf Dd2 inh 13µM
Cc1nc(CN2CCN(CC3(O)CCNC3)CC2)cs1 (stereo not drawn)	none
O=C(c1ccc(Cl)cc1)N1CCc2c(n(Cc3cccnc3)n(-c3ccccc3)c2=O)C1	none
Fc1ccc(NC(=S)N[C@H]2CO[C@H]3[C@@H]2OC[C@@H]3n2nnnc2Oc2ccc3c(c2)OCO3)cc1	none
CC(C)c1nncn1C1CCN(S(=O)(=O)c2ccc(F)c(F)c2)CC1	none
CCN(CCCNC(=O)c1cc2c(=O)n(C)c3ccccc3c2s1)c1ccccc1	none
CC1CCCN(c2ncnc3c2CN(c2ccc(Cl)cc2)C(=O)CN3C)C1 (stereo not drawn)	Pf Dd2 inh 10µM
COCCOCC(=O)NC1CCN(C(=O)N2CC3CC(C2)[C@H]2CCCC(=O)N2C3)CC1 (stereo partly drawn)	none
COc1cc2c(cc1-c1c(-c3ccccc3)ncn1CCCO)CCC2	Pf Dd2 inh 12.6µM
COc1ccc(CCNC(=O)CCc2c(C)nc3cc(-c4cccc(F)c4)nn3c2C)cc1OC	none
COC(=O)[C@@H]1Cc2ncn(C)c2CN1C(=O)c1ccc(F)cc1	none
CCCN(CCC)C(=O)CSc1nc2ccccc2c(=O)n1Cc1ccco1	Pf Dd2 inh 11µM
CCC(=O)N1CCCN(CC)C2(CCOCC2)C1	none
CCc1cccc(-n2c(=O)c3cccnc3n2CC(=O)NCc2ccccc2Cl)c1	Pf Dd2 inh 2.2µM
O=C1NCCCCCCN(Cc2cccc(F)c2)[C@H]2C[C@H](C(=O)N3CCc4ccccc4C3)C[C@@H]12	Pf Dd2 inh 3.55µM
C[C@@H]1CN(C(=O)c2ccc(-c3nnn(C)n3)cc2)C[C@@]1(O)C1CC1	none
Cc1cc(F)ccc1CN1CCC(CO)(CN2CCCC2)CC1	none
O=c1cccc2n1CC1CC2CN(Cc2cc3n(n2)CCNC3)C1 (stereo not drawn)	none
CCCNC(=O)N1CCC2(CC1)CC(N(C(=O)c1ccccc1)C1CC1)CCO2 (stereo not drawn)	none
COCCn1cc(CN2CCN(c3ccccn3)CC2)ccc1=O	none
COc1ccc(-c2nc(C(=O)NC3CC3)n3ccccc23)cc1	Pf Dd2 inh 11µM
COc1ccc(OC)c(NC(=O)C2CCCN(S(=O)(=O)c3c(C)nn(C)c3C)C2)c1 (stereo not drawn)	none
CCOCCN1C(=O)COC[C@@H]1[C@H](O)c1ccc(NC(=O)c2ccnc(Cl)c2)cc1	none
COc1ccccc1CNC(=O)C1CCCN(Cc2cccnc2)CCC(=O)NCC1 (stereo not drawn)	none
O=C(c1ccccc1Br)N1CC(n2cc(COc3ccc(F)cc3)nn2)C1	Pf Dd2 inh 11µM
Cn1nc(-c2ccc3ccccc3c2)cc1[C@H]1CN2CC[C@H]1C[C@@H]2CNC(=O)Nc1cccc(C#N)c1	none
COCCOC1CCOC2(CCN(C(=O)c3nn(C)c4ccccc34)CC2)C1 (stereo not drawn)	Pf Dd2 inh 5.6µM
OCC1(CN2CCCC2)CCN(Cc2cccc(O)c2)CC1	none
Fc1ccc(-c2ccc3ncc(Nc4ccc(Cl)cn4)n3n2)cc1	none
CCOc1ccc(NC(=O)C2CCN(S(=O)(=O)c3c(C)noc3/C=C/c3c(C)cc(C)cc3C)CC2)cc1	none
COCCCNC(=O)C1c2ccccc2C(=O)N(CC(C)C)C12CCCCC2 (stereo not drawn)	none
Cc1cc2cc(-c3c(C)noc3C)nc(N(C)CCN(C)C)c2o1	Pf Dd2 inh 2µM
COc1cccc(S(=O)(=O)N2CCC3(CC2)CNC(C(=O)O)C3)c1 (stereo not drawn)	none
COc1ccccc1-c1cc2c(ccn2Cc2ccncc2)c(N2CCOCC2)n1	none
CC(=O)NC1(C)CCN(Cc2cnc(-c3ccccc3)s2)CC1	none
O=C(c1ccc(CN2C(=O)NC3(CCS(=O)(=O)CC3)C2=O)cc1)N1CCOCC1	none
CCOC(=O)c1ccc(N2C(=O)c3n[nH]c(-c4cccs4)c3C2c2ccc(O)c(OC)c2)cc1 (stereo not drawn)	none
CN(C)c1nc(-c2ccccc2)nc2c1CCN(C(=O)C1CCOC1)C2 (stereo not drawn)	none
CC(=O)NC1(C)CCN(Cc2cnc(-c3cccc(N(C)C)c3)s2)CC1	none
CCCN(CCC)CCNC(=O)c1cc2c(-c3ccccc3F)nn(C)c2s1	Pf Dd2 inh 3.98µM
Cc1ccc(OCCC2CCN(C(=O)c3ccccc3F)C2)cc1 (stereo not drawn)	none
CCOc1cc(=O)n2c(c1C(=O)Nc1cc(OC)cc(OC)c1)CCCC2	none
CCn1c(C)c(CN2CCc3nc(N(C)C)[nH]c(=O)c3CC2)c2ccccc21	none
Cn1cccc1C(=O)N1CCC(C(=O)N2CCCCCCNC(=O)CC2)CC1	none
Cc1ccc(C)c(Cn2c(C(C)NC(=O)c3ccccc3)nc3ccccc32)c1 (stereo not drawn)	none
CN1C(=O)CCC2(CNC(=O)c3cccnc3)CCCC=C12 (stereo not drawn)	none
CN1CC2(CCN(Cc3ccccc3)CC2)CC1C(=O)N1CCOCC1 (stereo not drawn)	none
Cc1ccc(S(=O)(=O)N2CCCC(Cn3c(C)nc4cccnc43)C2)cc1 (stereo not drawn)	none
c1cncc(-c2nc(-c3ccc(OC4CNC4)cc3)no2)c1	Pf Dd2 inh 5µM
COCCCNC(=O)CCC[C@@H]1[C@H]2CCCN3CCC[C@@H](CN1C(=O)c1ccccc1)[C@@H]23	none
O=C(C1CC1)N1Cc2ccccc2NC(=O)C12CCNCC2	none
CN1C(=O)C(CC(=O)N2CCCC2)Sc2ncccc21 (stereo not drawn)	none
Cn1cccc1C(=O)N1CC(c2nc(CCOCC3CCCC3)no2)C1	none
CC(C)CNc1nccc(C2(c3ccccc3Cl)CCNCC2)n1	Pf Dd2 inh 5µM
O=C(N[C@@H]1COCC[C@@H]1OCc1ccccc1)c1n[nH]c2c1COCC2	none
COc1ccccc1C(=O)N1CCN(Cc2cc(=O)oc3cc(C)ccc23)CC1	none
CN(Cc1ccccc1)C(=O)CC1CCN(C(=O)CC2CCCC2)C1 (stereo not drawn)	none
O=C(NCCC1CCN(C(=O)Nc2cc(F)ccc2F)CC1)c1ccc2nc[nH]c2c1	none
COCCc1noc([C@@H]2CC(F)(F)CN2C(=O)C2CC=CC2)n1	none
CN1CCN(c2cc(=O)c3ccnc(N4CCN(c5ccccn5)CC4)c3o2)CC1	none
